Potency, outcome and activation data for one compound are collected here from PubChem BioAssay (NCATS).

Unmarked numbers belong to inactive results. Results filed as inconclusive are left out. The source made the active and inactive calls. Unless noted, calls follow the shape of the dose curve; as a rule, active = well fitted curve in the direction sought with a large enough effect; inconclusive = small, poorly fitted or top-dose-only effect, or another doubt; inactive = no such curve, though single readings can be large; an effect the other way counts as inactive or inconclusive.

A short description of assay [1]: qHTS for differential inhibitors of proliferation of Plasmodium falciparum line GB4 (AID 1816).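 Also: potency is read from the fitted curve at half-maximal effect; parasite growth measured after 72 h incubation.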 The conditions noted are these: Potency: Plasmodium falciparum GB4 proliferation inhibition. A general note: In qHTS, concentration-response curves come from the screen itself.
Assay [2] can be described thus: qHTS for differential inhibitors of proliferation of Plasmodium falciparum line 3D7 (AID 1876).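 Also: parasite growth measured after three days of culture; 0% = vehicle wells and -100% = reference inhibitor wells.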
The nature of assay [3]: qHTS for differential inhibitors of proliferation of Plasmodium falciparum line D10 (AID 1877).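 Also: parasites grown with compound for 72 h before DNA staining; plate controls were vehicle wells for no effect and reference inhibitor wells for full effect.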
Assay [4] in a line: qHTS for differential inhibitors of proliferation of Plasmodium falciparum line Dd2 (AID 1882).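 Also: series mostly up to about 29 µM; plate controls were DMSO vehicle for no effect and 0.29 µM artemisinin for full effect; nearly all actives have a fitted effect of over 65% in size.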 As to conditions: Potency: Plasmodium falciparum Dd2 proliferation inhibition. An outline of the steps: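 SYBR Green DNA fluorescence (ex 485, em 535 nm) after overnight lysis quantifies parasite growth; compound exposure lasted 72 h at 37 C on infected red cells at 2.5% hematocrit, 0.3% parasitemia (final). Artemisinin 0.29 uM and vehicle wells define normalization.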

The nature of assay [5]: qHTS for differential inhibitors of proliferation of Plasmodium falciparum line W2 (AID 1883).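 Also: potency is read from the fitted curve at half-maximal effect; parasites grown with compound for 72 h before lysis and staining.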 The conditions noted are these: Potency: Plasmodium falciparum W2 proliferation inhibition.
Assay [6] is described as follows: qHTS for differential inhibitors of proliferation of Plasmodium falciparum line HB3 (AID 1886).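 Also: parasites grown with compound for 72 h before SYBR Green readout; plate controls were vehicle for no effect and reference inhibitor for full effect.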 The conditions noted are these: Potency: Plasmodium falciparum HB3 proliferation inhibition.
Assay [7] addresses Ferritin light chain (Equus caballus) (UniProt P02791). The assay is described as follows: qHTS Validation Assay for Identification of Novel General Anesthetics (AID 2323). Also: series mostly up to about 77 µM; % is scaled to controls: 0 for no effect and ±100 for the full control effect. An outline of the steps: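 Fluorescence at 535 nm (excitation 380 nm) reported loss of 1-AMA binding to horse-spleen apoferritin (10 uM) in PBS with 50% saturated 1-aminoanthracene, after 10 min room-temperature incubation with compound; values from Hill fits of normalized response.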

Assay [8] deals with ATP-dependent DNA helicase Q1 (Homo sapiens) (UniProt P46063). The assay is described as follows: qHTS Validation Assay for Inhibitors of RecQ-Like Dna Helicase 1 (RECQ1) (AID 2353).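 Also: plate controls were DMSO vehicle for no effect and enzyme-free control for full effect.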 An outline of the steps: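 RECQ1T1 50 nM; forked duplex (20 bp + 30-nt ss tails) 200 nM, ATP 2 mM final; pH 8.0, 2 mM MgCl2, 2.5 ug/ml poly(dI-dC); 15 min compound preincubation; discontinuous kinetic read over 2 h at RT.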

Assay [9] has as its target RecQ-like DNA helicase BLM (Homo sapiens) (UniProt P54132). Nature of the assay: qHTS Validation Assay for Inhibitors of Bloom's syndrome helicase (BLM) (AID 2364).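 Also: plate controls were DMSO vehicle for no effect and enzyme-free control for full effect.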 An outline of the steps: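 Forked 20-bp duplex substrate (200 nM, TAMRA/BHQ-2) plus 2 mM ATP added after 15 min compound preincubation with 50 nM enzyme, pH 8.0, poly(dI-dC) 2.5 ug/ml. Strand separation followed by fluorescence (525/598 nm) over 2 h, normalized to enzyme-free and DMSO controls.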

A short description of assay [10]: Validation screen for small molecules that induce DNA re-replication in MCF 10A normal breast cells (AID 463097). Also: 0% is about no effect; nearly all actives have a fitted effect of over 60% in size. In a few lines:
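Image-based qHTS: normal breast cells are incubated with compound for 48 hr, stained with Hoechst, and scanned for total nuclear fluorescence. Compounds raising the fraction of nuclei with elevated DNA content count as re-replication inducers.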

Assay [11] in a line: Quantitative high throughput screen for delayed death inhibitors of the malarial parasite plastid, 96 hour incubation (AID 488745).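 Also: luciferase-expressing P. falciparum in erythrocytes at 2% hematocrit and 0.1% parasitemia; series mostly up to about 29 µM; % is scaled to controls: 0 for no effect and ±100 for the full control effect; nearly all actives have a fitted effect of over 70% in size.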 In a few lines:
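Readout is firefly luciferase luminescence from an integrated reporter in P. falciparum; lower signal marks inhibited growth. Cultures at 2% hematocrit and 0.1% parasitemia were treated with compound across two generations (96 h, 37 C, 5% CO2).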

Assay [12] concerns the target M-phase phosphoprotein 8 (Homo sapiens) (UniProt Q99549). Nature of the assay: qHTS Validation Assay for Inhibitors for MPP8 Chromodomain Interactions with Methylated Histone Tails (AID 488949).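 Also: 50 nM MPP8 with 50 nM peptide preformed then compounds added for 30 min; AlphaScreen signal from MPP8 chromodomain bound to biotinylated H3K9me3 peptide; top concentration of the series differs between compounds; % is scaled to controls: 0 for no effect and ±100 for the full control effect; nearly all actives have a fitted effect of over 55% in size.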 An outline of the steps: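 50 nM MPP8 + 50 nM b-H3K9me3 peptide, PBS pH 7.4/0.01% Tween-20, 30 min RT; + cpd 30 min RT; + AlphaScreen donor/Ni-chelate acceptor beads 10 ug/mL final, 30 min dark; luminescence read.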

The target in assay [13] is Thyrotropin receptor (Homo sapiens) (UniProt P16473). Nature of the assay: qHTS Assay for Antagonists of the Thyroid Stimulating Hormone Receptor (AID 488980). Also: series mostly up to about 58 µM; 0% is about no effect. An outline of the steps: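 Readout is cAMP by HTRF competition between cellular cAMP and cAMP-d2 for a cryptate-labelled antibody. Antagonism was assessed in TSHR-transfected HEK293 cells stimulated with 4 nM TSH (EC80, final) in the presence of RO 20-1724.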

For assay [14], the target named is Thyrotropin-releasing hormone receptor (Homo sapiens) (UniProt P34981). The assay is described as follows: qHTS for Small Molecule Agonists and Allosteric Enhancers of Human TRH Receptor: Validation Screen for Agonists (AID 493127;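 active = calcium activation more than 3 SD above the typical response in the agonist read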;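 also: intracellular calcium rise by fluo-8 fluorescence before TRH EC20 addition; 0% is about no effect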). As to conditions: TRH receptor agonist cell assay; at 2 µM; hits give high values. An outline of the steps: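 Compounds are added by online pintool to dye-loaded TRHR cells while fluorescence is recorded every second. A rise in calcium signal during the agonist read marks activation; a later 10 nM TRH addition (EC20) serves the separate enhancer mode.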

Assay [15] concerns the target Galactokinase (Homo sapiens) (UniProt P51570). The assay is described as follows: qHTS Validation Assay for Inhibitors of Human Galactokinase (GALK) (AID 493189). Also: 0% is about no effect. In a few lines: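 5 nM GALK / 100 uM galactose / 35 uM ATP, 20 mM HEPES pH8.0, 5 mM MgCl2, 60 mM NaCl, 1 mM DTT, 0.01% BSA (final). RT 1 h; Kinase-Glo Plus luminescence.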
Assay [16] can be described thus: Validation screen for small molecules that induce DNA re-replication in SW480 colon adenocarcinoma cells (AID 504364). Also: 0% is about no effect. In a few lines: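 Image-based qHTS: compounds were incubated with SW480 cells for 48 hr, nuclei stained with Hoechst, and per-nucleus fluorescence intensity scanned to flag cells with excess DNA content.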
Assay [17] addresses DNA dC->dU-editing enzyme APOBEC-3G (Homo sapiens) (UniProt Q9HC16). Nature of the assay: qHTS for inhibitors of Vif-A3G interactions: Validation (AID 588379). Also: 0% is about no effect. An outline of the steps:
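Yellow fluorescence (Ex 488, Em 500-530) of Vif-coexpressing HeLa A3G-eYFP cells, scanned by Acumen cytometer, reports blocked A3G degradation. Cells plated at 700/well overnight at 37 deg C before compound addition, then a further overnight compound incubation at 37 deg C.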

The test system of assay [18] is Zika virus NS2B-NS3 protease. The assay is described as follows: Primary screen GU AMC qHTS for Zika virus inhibitors (AID 1347154).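 Also: 0% = no-inhibitor control and -100% = no-enzyme control; nearly all actives have a fitted effect of over 70% in size.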 In a few lines:
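Fluorogenic AMC-substrate cleavage by noncovalent NS2B-NS3 protease complex (25 nM, pH 8.0 Tris buffer with Tween 20) followed for 15 minutes at room temperature (~20% conversion). Percent inhibition from ex340/em450 signal change, fitted by 4-parameter Hill equation.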

The nature of assay [19]: Primary qHTS for small molecule stabilizers of the endoplasmic reticulum resident proteome: Secreted ER Calcium Modulated Protein (SERCaMP) assay (AID 1508630). Also: % is scaled to controls: 0 for no effect and ±100 for the full control effect. An outline of the steps:
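The SH-SY5Y reporter protocol was run at 3 concentrations up to 38.3 uM (primary) or 11 concentrations (follow-up): 16 h compound, 100 nM thapsigargin for 4 h, then extracellular luciferase luminescence.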

Thyrotropin receptor (Homo sapiens), sequence (P16473 whole entry, looked up): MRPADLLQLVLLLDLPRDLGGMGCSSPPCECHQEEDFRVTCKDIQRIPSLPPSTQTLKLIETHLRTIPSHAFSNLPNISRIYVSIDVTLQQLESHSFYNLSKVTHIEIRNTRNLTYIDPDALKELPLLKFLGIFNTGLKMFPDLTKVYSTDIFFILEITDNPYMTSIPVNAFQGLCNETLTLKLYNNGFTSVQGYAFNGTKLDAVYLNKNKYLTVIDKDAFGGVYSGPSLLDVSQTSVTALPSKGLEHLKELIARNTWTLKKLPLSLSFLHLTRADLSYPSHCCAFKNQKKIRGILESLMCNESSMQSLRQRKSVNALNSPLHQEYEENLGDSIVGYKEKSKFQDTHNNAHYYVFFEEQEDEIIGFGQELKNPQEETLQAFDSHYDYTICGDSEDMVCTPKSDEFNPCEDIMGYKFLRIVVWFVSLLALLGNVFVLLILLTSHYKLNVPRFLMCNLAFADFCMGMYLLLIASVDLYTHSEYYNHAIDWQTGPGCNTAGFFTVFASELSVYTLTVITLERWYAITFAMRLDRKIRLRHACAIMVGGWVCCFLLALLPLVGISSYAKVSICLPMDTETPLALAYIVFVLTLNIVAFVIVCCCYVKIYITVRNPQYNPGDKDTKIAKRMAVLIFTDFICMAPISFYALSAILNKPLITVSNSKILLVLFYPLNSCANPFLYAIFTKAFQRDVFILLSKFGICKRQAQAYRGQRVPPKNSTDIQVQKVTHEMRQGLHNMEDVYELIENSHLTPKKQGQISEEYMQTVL
ATP-dependent DNA helicase Q1 (Homo sapiens), sequence (P46063 whole entry, looked up): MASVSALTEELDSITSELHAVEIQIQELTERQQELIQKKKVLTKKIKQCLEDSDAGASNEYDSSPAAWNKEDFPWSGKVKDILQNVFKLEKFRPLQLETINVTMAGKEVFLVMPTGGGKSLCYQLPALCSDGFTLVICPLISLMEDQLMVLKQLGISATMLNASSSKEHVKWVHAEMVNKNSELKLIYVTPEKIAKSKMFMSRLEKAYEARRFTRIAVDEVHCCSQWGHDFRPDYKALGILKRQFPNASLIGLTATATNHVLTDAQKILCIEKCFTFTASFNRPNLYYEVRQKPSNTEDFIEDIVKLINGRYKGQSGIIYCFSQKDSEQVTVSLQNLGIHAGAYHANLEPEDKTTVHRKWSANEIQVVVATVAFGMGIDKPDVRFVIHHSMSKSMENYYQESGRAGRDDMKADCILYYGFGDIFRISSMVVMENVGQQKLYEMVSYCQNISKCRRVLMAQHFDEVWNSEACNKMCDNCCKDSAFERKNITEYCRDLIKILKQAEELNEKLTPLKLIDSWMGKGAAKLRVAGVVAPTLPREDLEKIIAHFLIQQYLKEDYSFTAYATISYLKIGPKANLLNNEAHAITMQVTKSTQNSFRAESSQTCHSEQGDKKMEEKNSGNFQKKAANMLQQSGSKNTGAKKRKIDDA
RecQ-like DNA helicase BLM (Homo sapiens), sequence (P54132 whole entry, looked up): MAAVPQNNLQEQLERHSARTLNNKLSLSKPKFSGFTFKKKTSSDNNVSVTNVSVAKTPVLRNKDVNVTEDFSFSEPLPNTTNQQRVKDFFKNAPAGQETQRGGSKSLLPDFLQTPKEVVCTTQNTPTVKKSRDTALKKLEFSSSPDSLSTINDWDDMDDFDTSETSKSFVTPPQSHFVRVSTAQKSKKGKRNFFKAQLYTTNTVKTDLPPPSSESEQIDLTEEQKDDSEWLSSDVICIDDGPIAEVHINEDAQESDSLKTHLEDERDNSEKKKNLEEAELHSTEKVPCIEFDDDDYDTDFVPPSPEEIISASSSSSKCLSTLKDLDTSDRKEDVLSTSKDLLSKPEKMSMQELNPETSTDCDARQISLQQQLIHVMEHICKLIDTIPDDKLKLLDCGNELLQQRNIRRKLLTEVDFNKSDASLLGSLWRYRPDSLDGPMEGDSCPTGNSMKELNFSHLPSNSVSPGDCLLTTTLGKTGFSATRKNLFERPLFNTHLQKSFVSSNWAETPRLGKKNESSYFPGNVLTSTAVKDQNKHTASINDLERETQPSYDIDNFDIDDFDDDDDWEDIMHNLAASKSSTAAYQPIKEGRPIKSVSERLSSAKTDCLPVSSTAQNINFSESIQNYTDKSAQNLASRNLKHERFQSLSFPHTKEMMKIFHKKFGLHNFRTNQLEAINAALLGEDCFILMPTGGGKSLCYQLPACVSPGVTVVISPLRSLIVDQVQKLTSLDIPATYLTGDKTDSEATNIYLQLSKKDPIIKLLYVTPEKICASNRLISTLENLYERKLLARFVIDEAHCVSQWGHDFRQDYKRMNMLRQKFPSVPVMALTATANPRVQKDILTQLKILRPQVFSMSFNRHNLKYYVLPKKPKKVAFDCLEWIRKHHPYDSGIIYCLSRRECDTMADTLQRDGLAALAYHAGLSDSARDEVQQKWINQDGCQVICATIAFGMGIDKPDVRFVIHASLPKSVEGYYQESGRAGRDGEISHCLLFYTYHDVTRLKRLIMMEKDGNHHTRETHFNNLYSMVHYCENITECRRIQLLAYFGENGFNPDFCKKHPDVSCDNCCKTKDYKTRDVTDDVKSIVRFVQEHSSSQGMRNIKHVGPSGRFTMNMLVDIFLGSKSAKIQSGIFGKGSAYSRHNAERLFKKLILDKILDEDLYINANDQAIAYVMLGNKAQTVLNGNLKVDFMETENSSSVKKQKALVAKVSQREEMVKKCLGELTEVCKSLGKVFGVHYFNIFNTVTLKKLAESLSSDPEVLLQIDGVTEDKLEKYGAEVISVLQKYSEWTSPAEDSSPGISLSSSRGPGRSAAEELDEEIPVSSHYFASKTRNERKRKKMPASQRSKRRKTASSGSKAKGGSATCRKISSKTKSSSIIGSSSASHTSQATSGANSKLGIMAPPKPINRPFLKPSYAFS
DNA dC->dU-editing enzyme APOBEC-3G (Homo sapiens), sequence (Q9HC16 whole entry, looked up): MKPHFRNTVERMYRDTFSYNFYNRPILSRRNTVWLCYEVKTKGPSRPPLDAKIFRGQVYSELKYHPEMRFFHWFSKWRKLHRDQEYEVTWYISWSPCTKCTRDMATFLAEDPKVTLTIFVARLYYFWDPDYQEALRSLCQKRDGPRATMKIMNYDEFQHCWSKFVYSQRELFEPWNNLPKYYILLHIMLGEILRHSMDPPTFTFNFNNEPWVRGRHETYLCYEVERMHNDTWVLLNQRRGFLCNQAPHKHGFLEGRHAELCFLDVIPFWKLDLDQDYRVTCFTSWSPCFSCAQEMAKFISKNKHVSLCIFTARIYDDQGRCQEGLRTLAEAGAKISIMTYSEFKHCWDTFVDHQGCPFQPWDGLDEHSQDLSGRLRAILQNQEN
Ferritin light chain (Equus caballus), sequence (P02791 2-175 limits assumed): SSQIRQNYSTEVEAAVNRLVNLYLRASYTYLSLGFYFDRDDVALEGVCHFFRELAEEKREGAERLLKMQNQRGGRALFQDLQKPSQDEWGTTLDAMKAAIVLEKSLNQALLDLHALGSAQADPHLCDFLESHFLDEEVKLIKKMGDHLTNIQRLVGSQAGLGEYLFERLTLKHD
M-phase phosphoprotein 8 (Homo sapiens), sequence (Q99549 whole entry, looked up): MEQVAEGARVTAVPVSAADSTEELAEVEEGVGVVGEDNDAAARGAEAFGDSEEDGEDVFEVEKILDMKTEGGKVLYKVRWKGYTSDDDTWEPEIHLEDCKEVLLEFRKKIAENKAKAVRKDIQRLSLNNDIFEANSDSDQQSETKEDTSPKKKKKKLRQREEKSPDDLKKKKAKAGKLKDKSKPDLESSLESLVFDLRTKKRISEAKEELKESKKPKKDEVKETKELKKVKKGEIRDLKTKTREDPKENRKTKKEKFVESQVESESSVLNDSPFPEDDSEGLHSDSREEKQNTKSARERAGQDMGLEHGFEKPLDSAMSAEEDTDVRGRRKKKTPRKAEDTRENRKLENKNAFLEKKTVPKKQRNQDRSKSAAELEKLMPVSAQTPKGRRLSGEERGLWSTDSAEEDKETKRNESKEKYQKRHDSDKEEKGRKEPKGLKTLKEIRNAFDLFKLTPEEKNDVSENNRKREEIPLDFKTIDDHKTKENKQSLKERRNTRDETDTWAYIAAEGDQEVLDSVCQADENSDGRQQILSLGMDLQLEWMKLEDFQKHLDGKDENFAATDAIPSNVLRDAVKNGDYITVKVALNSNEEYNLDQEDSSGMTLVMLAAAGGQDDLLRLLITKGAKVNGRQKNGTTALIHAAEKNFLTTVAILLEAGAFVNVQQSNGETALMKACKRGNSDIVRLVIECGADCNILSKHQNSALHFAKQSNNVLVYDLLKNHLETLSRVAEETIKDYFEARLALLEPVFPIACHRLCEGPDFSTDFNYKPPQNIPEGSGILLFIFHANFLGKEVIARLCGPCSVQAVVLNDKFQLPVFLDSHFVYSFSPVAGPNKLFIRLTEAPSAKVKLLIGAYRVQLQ
Galactokinase (Homo sapiens), sequence (P51570 whole entry, looked up): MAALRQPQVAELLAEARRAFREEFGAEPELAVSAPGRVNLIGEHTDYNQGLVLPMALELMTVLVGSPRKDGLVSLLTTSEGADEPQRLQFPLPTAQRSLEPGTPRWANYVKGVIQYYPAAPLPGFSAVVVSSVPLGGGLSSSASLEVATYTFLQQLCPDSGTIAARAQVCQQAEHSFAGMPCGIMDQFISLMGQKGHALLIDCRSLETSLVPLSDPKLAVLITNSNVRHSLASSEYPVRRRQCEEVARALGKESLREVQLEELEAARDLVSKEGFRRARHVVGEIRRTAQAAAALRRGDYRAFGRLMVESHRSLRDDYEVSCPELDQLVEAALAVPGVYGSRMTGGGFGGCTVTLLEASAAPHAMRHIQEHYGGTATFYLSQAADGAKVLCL
Thyrotropin-releasing hormone receptor (Homo sapiens), sequence (P34981 whole entry, looked up): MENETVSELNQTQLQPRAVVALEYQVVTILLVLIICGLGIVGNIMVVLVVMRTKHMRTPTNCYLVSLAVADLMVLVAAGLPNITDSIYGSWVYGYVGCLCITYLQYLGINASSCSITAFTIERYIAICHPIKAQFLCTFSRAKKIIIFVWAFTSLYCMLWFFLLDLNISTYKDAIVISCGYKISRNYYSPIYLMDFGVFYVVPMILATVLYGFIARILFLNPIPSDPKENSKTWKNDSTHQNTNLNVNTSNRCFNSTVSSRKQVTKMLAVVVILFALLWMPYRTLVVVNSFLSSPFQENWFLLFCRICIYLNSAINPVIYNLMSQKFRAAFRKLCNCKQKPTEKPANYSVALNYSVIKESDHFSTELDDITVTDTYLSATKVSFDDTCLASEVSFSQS

Turning to `O=C(OCCN1CCCCC1)c1c[nH]c2ccccc12`, the results for the Potency in assay [1] and in assay [5] were 10 µM (active) and 8.91 µM (active), respectively. Moreover, the Potency result in assay [2], in [3], in [4], in [6], in assay [8] and in [9] was “inactive” each time. In addition, the Potency result in assay [10], in assay [11], in assay [12], in [17], in [18] and in [19] was “inactive” in each case. Also, the call in assay [7], in [13], in [15] and in assay [16] was inactive. Also, the activation in assay [14] was 1.38%.
